Shown are actives, neighbours in structure and some others; about 0.5% of the full set was active somewhere.
phage Ecoli inh: E. coli growth loss with phage present; inhibition, % at 11.9 µM; AID 651602; growth absorbance; 360,000 tested, 0.26% active; in the data active = inhibition above about 11%
E coli growth-1: E. coli growth inhibition; Escherichia coli growth, OD600, 23 h; active compounds read low; AID 1053175; OD600 absorbance (concentration not given with the values); 330,000 tested, 0.21% active;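 active = OD600 absorbance below the run mean of sample wells minus 3.6 SD, in any replicate, cut at about 0.56 in these data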
E coli growth-2: counter-screen for AddAB inhibitors: E. coli growth inhibition | inhibition, % at 11.9 µM | 330,000 tested, 0.27% active | E. coli V3065 growth, OD600 absorbance, 18 h;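 active = inhibition above the campaign's mean inhibition across all tested compounds plus 3 SD, cut at about 9.9% in these data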;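 note: uninfected addAB+ strain grown without phage in ampicillin broth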
AddAB inh: less growth of phage-infected E. coli with AddAB | E. coli expressing H. pylori AddAB, absorbance growth | inhibition, % at 11.9 µM | 330,000 tested, 0.29% active | AID 435030; in the data active = inhibition above about 12%
Tat export inh: blocks Tat-dependent protein export in E. coli; inhibition, % at 10 µM; 340,000 tested, 0.036% active; E. coli MC4100 TorA-mCherry Tat export, fluorescence;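 active = mean replicate inhibition at least 50% and at least half of replicates individually reaching 50%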;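 note: exported cargo escapes ClpAP degradation while cytoplasmic cargo is degraded and loses fluorescence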
AddAB conf: confirmation screen: growth loss of phage-infected E. coli expressing H. pylori AddAB; E. coli V3065 expressing H. pylori AddAB, T4 phage, OD; T4 phage with gene 2 nonsense mutations; inhibition, % at 11.9 µM; 880 tested, 64% active; shares compounds with AddAB inh; AID 488942;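 active = mean inhibition above a set limit taken from the earlier primary screen, cut at about 13% in these data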;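 note: higher means less bacterial growth since AddAB block lets phage replicate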
RecBCD counter: counter-screen: growth loss of RecBCD+ E. coli with mutant T4 phage | shares compounds with AddAB inh | 880 tested, 73% active | E. coli V66 + mutant T4 phage, OD growth | inhibition, % at 11.9 µM | AID 488955;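 active = mean inhibition above the mean of solvent-only control wells plus 3 SD, cut at about 4% in these data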;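 note: optical density read after an 18 h incubation at 37 °C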
Bact viability: counter-screen for AddAB inhibitors: inhibitors of bacterial viability; shares compounds with AddAB inh; absorbance (AddAB counterscreen); inhibition, % at 11.9 µM; 880 tested, 35% active; AID 488956; in the data active = inhibition above about 25%
RecBCD conf: confirmation: growth loss of phage-infected RecBCD+ E. coli (RecBCD inhibitor screen); inhibition, % at 11.9 µM; shares compounds with phage Ecoli inh; 890 tested, 45% active; E. coli V66 + T4 2- phage, growth OD;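 active = mean inhibition over triplicates exceeding the hit threshold derived in the original primary screen, cut at about 11% in these data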
Ecoli viability: bacterial viability inhibition counter-screen for RecBCD. shares compounds with phage Ecoli inh. E. coli viability, absorbance (OD) growth. inhibition, % at 11.9 µM. 890 tested, 29% active. AID 651983; in the data active = inhibition above about 20%;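 note: E. coli strain V66 grown with compound alone and no phage infection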
AddAB counter: growth loss of phage-infected AddAB E. coli, RecBCD counter-screen | AID 651984 | inhibition, % at 11.9 µM | shares compounds with phage Ecoli inh | E. coli expressing H. pylori AddAB + T4 phage, OD growth; gene 2 mutant T4, recBCD-deleted host | 890 tested, 45% active;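 active = mean inhibition above the solvent-only control wells' mean plus 3 SD, cut at about 22% in these data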;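 note: higher means less bacterial growth from phage killing when AddAB is blocked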
Numbers stand for hits; . = inactive; / = no result shown.

SMILES	phage Ecoli inh	E coli growth-1	E coli growth-2	AddAB inh	Tat export inh	AddAB conf	RecBCD counter	Bact viability	RecBCD conf	Ecoli viability	AddAB counter
COc1ccc(Nc2nnc(SCc3cn4c(C)cccc4n3)s2)cc1	14	.	16	16	.	16	12	.	13	.	.
CCc1nnc(NS(=O)(=O)c2ccc(N=CC3=C(O)CC(C)(C)CC3=O)cc2)s1	14	.	11	17	.	.	5.9	.	.	.	21
C[C@H]1c2cccc(O)c2C(O)=C2C(=O)C3(O)C(O)=C(C(N)=O)C(=O)[C@@H](N(C)C)[C@@H]3[C@@H](O)[C@@H]21 (some centres undefined)	101	/	97	96	152	101	100	101	103	104	104
COc1ccc(NC(=O)c2ccc([N+](=O)[O-])o2)cc1	19.1	0.475	80.0	58.2	.	100.4	16.6	46.3	15.3	.	100.3
Cc1ccc(C)c(NC(=O)NNC(=O)c2cc3ccccc3cc2O)c1	13.9	.	.	14.0	.	.	6.9	.	.	.	.
COc1cccc(/C=N/NC(=O)C(=O)Nc2ccccc2OC(F)(F)C(F)F)c1O	17	/	15	19	.	.	12	.	.	.	.
Cc1noc(NS(=O)(=O)c2ccc(N/C=C\C(=O)c3ccncc3)cc2)c1C	.	.	.	.	.	/	/	/	/	/	/
Cc1onc(-c2ccccc2)c1C(=O)NC(=S)NNC(=O)c1ccccc1O	24	.	25	24	.	25	24	.	14	.	29
O=[N+]([O-])c1cc(F)c2cccnc2c1O	39.5	0.0825	54.0	53.0	.	50.1	48.6	41.0	53.3	52.9	48.5
CC(C)c1ccc2c(c1)CC[C@H]1[C@](C)(CN)CCC[C@]21C	.	/	/	/	.	/	/	/	/	/	/
Oc1c(Cl)cc(Cl)cc1CNc1ccccn1	.	.	/	/	.	/	/	/	/	/	/
O=c1[nH]c(=O)n([C@H]2C[C@H](O)[C@@H](CO)O2)cc1C(F)(F)F	11	/	.	13	.	40	9.6	.	17	.	26
COC(=O)c1ccc(NC(=O)Nc2ccccc2F)cc1	.	.	.	.	.	/	/	/	/	/	/
Nc1c(S(=O)(=O)c2ccccc2)c2nc3ccccc3nc2n1N=Cc1cccc(O)c1	/	.	/	/	/	/	/	/	/	/	/
CCn1cc(C(=O)NN)c(=O)c2cc(F)c(N3CCCCC3)cc21	.	.	/	/	.	/	/	/	/	/	/
O=C(NC(NC(=S)Nc1ccc(Cl)cc1)C(Cl)(Cl)Cl)c1ccco1 (centres undefined)	20	/	15	18	.	14	18	.	.	.	.
O=C(O)CC1S/C(=N/N=C/c2ccccn2)NC1=O (centres undefined)	22	/	19	22	.	17	18	.	.	.	.
COc1cc(Cc2cc(N)nc(N)n2)cc(OC)c1OC	95	0.051	101	101	.	99	99	99	103	105	103
Cc1nnc(NCCc2ccccc2)c2ccccc12	13	.	15	18	.	.	8.5	.	.	.	.
Nc1ncnc2c1ncn2C1CCCO1 (centres undefined)	.	.	.	.	.	/	/	/	/	/	/
COc1ccc(C=NNC(=S)SCN2C(=O)C3CCC(C)(C2=O)C3(C)C)cc1 (centres undefined)	/	.	/	/	/	/	/	/	/	/	/
S=C(NCC1CCCCC1)Nc1ccc(Oc2ccccc2)cc1	.	.	.	.	.	/	/	/	/	/	/
CS(=O)(=O)c1ccc([C@@H](O)[C@@H](CF)NC(=O)C(Cl)Cl)cc1	85	/	85	84	147	87	90	87	92	94	84
CC(=O)NC(c1ccco1)c1ccc2cccnc2c1O (centres undefined)	/	/	.	.	.	/	/	/	/	/	/
CCCNC(=O)c1ccc2c(=O)c(O)c(-c3cccc(Br)c3)[nH]c2c1	20	.	13	15	.	14	13	.	12	.	.
SMILES	phage Ecoli inh	E coli growth-1	E coli growth-2	AddAB inh	Tat export inh	AddAB conf	RecBCD counter	Bact viability	RecBCD conf	Ecoli viability	AddAB counter
C=C1c2cccc(O)c2C(O)=C2C(=O)[C@]3(O)C(O)=C(C(N)=O)C(=O)[C@@H](N(C)C)[C@@H]3[C@@H](O)[C@H]12	100	0.059	47	57	140	97	99	97	104	105	104
Cc1ccc(NC(=S)NC(CO)C(O)c2ccc([N+](=O)[O-])cc2)cc1 (centres undefined)	.	.	.	.	.	/	/	/	/	/	/
COc1ccc(SCC(C)CN2CCC(NC(=O)OCc3ccccc3)CCC2=O)cc1 (centres undefined)	/	.	/	/	/	/	/	/	/	/	/
COc1cccc(/C=N/Nc2ncnc3scc(-c4ccccc4)c23)c1O	11	/	17	15	.	.	12	.	.	.	.
CN(C)c1ccc(O)c2c1CC1CC3[C@@H](N(C)C)C(=O)C(C(N)=O)=C(O)[C@]3(O)C(=O)C1=C2O (some centres undefined)	99	/	102	99	149	99	98	100	93	103	103
COc1cccc(/C=N/NC(=O)c2ccc(-c3ccccc3)cc2)c1O	19	/	17	19	.	.	16	.	.	.	.
CCOC1OC(C(=O)NCc2ccccc2)=CC(c2coc3ccccc3c2=O)C1CCCO (centres undefined)	/	.	/	/	/	/	/	/	/	/	/
CCCCC(=O)NC(c1ccccc1Cl)c1ccc2cccnc2c1O (centres undefined)	21	/	28	19	.	22	19	.	14	.	24
CC(=O)Nc1ccc(C)cc1	.	.	.	.	.	/	/	/	/	/	/
O=C(Nc1ccc(F)c(Cl)c1)Nc1ccc(Cl)cn1	.	.	.	.	.	/	/	/	/	/	/
CCCc1nnc(NC(=O)c2cn(CC)c3cc(N4CCN(C)CC4)c(F)cc3c2=O)s1	43	0.07	97	99	/	99	91	101	42	72	98
COc1ccc(NC(=O)Cn2cc(C(C)=O)c3ccccc32)cc1	.	.	14.3	15.5	.	.	11.9	.	/	/	/
CS(=O)(=O)c1ccc([C@@H](O)[C@@H](CO)NC(=O)C(Cl)Cl)cc1	27	/	29	29	.	.	27	.	35	25	.

Screening results: PubChem BioAssay, several laboratories
